Each structure is given as a SMILES string. Activity calls are given as the source filed them. Rule for the calls: active = hit-call score of the fitted dose curve at least 0.9, where 1 is the maximum; inactive = score below 0.9.

Chain of Cytochrome P450 3A7 (Homo sapiens) (P24462 whole entry, looked up): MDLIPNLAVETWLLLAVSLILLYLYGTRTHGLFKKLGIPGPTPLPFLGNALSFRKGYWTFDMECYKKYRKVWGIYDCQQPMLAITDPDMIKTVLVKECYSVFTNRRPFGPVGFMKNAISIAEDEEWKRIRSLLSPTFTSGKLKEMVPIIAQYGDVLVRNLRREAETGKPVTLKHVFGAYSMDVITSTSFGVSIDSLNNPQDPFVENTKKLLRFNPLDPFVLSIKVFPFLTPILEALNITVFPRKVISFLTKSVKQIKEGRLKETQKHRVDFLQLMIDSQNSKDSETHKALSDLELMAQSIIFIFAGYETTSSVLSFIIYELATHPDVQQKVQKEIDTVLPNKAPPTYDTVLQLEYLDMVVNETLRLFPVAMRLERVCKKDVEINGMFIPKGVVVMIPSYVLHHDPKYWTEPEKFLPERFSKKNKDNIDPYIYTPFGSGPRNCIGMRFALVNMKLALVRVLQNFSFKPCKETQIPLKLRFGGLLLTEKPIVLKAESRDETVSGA

Read-out in the assay: Cytochrome P450 3A7 (Homo sapiens) (UniProt P24462)
Put plainly: LTEA_HepaRG_CYP3A7: Life Technologies and Expression Analysis (LTEA) Assay for CYP3A7 using HepaRG (AID 2283492). Particulars: mRNA level, 48 h; actives raise or lower the signal. Here is the method:
LTEA_HepaRG is a cell based, multiplexed-readout assay that uses HepaRG, a human liver cell line, with measurements taken at 48 hours after chemical dosing on a 96-well plate.LTEA_HepaRG_CYP3A7 is one of 102 assay component(s) measured in the LTEA HepaRG cell culture assay. It is a marker of NR mediated metabolism/Undifferentiated hepatocyte.Data from the assay component LTEA_HepaRG_CYP3A7 was analyzed into 1 endpoint. This assay endpoint, LTEA_HepaRG_CYP3A7, was analyzed with bidirectional fitting relative to DMSO as the negative control and baseline of activity. Using a type of inducible reporter, measures of mRNA induction for gain or loss-of-signal activity can be used to understand regulation of transcription factor activity. To generalize the intended target to other relatable targets, this assay endpoint is annotated to the cyp intended target family, where the subfamily is xenobiotic metabolism.
A total of 1060 chemcials from the ToxCast library were tested in eight-point concentration-response experiments. Cell culture and cytotoxicity assays were conducted at Thermo Fisher Scientific's Custom Services facility (Madison, WI). A single lot of human HepaRG cells (Thermo Fisher Scientific, Frederick, MD) was used for the cell culture experiments. 96-well format collagen type I coated plates of human HepaRG cells were prepared using established methods. Briefly, cryopreserved HepaRG cells were thawed, plated at a density of approximately 100,000 cells/well in HepaRG Thaw, Plate, and General Purpose media (HPRG770, Thermo Fisher Scientific), and incubated for 48 hours. 0.5% DMSO was selected as vehicle control to balance the requisite need of DMSO in HepaRG cultures to maintain differentiation (for example, baseline metabolism, proportions of hepatocytes vs. cholangiocytes), while enabling further hepatic receptor pathway activation (for example, PXR and CAR) in response to chemical exposure. 48 hours after plating, the culture medium was replaced with HepaRG Serum-Free Incudtion Media. Cells were exposed to each test chemical in duplicate and maintained in CO2 incubators for another 48 hours. Chemical plates were thawed to room temperature and 200x concentrations of treatment groups were prepared. 8-point conentration-reponse curves were made with the highest exposure at 100 uM, followed by half-log dilutions, all in 0.5% DMSO. Each test plate contained variouse controls, induction positive controls (1mM phenobarbital), cytotoxicity positive controls ([…] aflatoxin B1), vehicle controls (0.5% DMSO), and total lysis controls (0.5% DMSO). Cell morphology images were taken using an Essen IncuCyte FLR automated microscope, with six 96-well plates imaged in about 24 minutes. Images were captured and exported and JPEG files. Spent culture media was transfered to black-well plates for the LDH assay, and remaining media was sorted at -80 C for later use. Cells were treated with RLT buffer and frozen until shipped for gene expression analysis. Total RNA was isolated from the cell suspension in 75 uL of Buffer RLT (Qiagen, Germantown, MD 20874) by Quintiles/Expression Analysis (Durham, NC) using a custom isolation procedure. Total RNA from each plate well was transferred to a preamplification plate. Fluidigm's 96.96 Dynamic ArrayTM (Fluidigm, Amsterdam, the Netherlands) technology was used for gene expression analyses by quantitative reverse transcription polymerase chain reaction (qRT-PCR, performed by Quintiles/Expression Analysis, Durham, NC)89. Standard TaqManTM Assays (Applied Biosystems/ThermoFisher Scientific, Foster City, CA) were used to assess the expression of 93 genes selected based on their selectivity and sensitivity to important hepatic receptors known to be modulated by environmental chemicals; importance in human hepatocyte functionality; and hepatotoxicity. […]
For the compound `Cc1ncc(CO)c(CO)c1O`, the outcome was inactive.

Regarding `CCOC(=O)O[C@H](C)OC(=O)c1ccc2c(c1)cc(C(=O)NC1CCN(C(C)C)CC1)n2Cc1cc(-c2ccc(Cl)s2)on1`, the outcome was inactive. Consider `CC(C)(C)c1csc(-c2cc3cc(OCc4ccccc4CC(=O)O)ccc3o2)n1`, for which the call was inactive. Consider `COc1ccc2cc(S(=O)(=O)N[C@H](CC(=O)N[C@H](Cc3ccc(CN4[C@H](C)CCC[C@@H]4C)cc3)C(=O)N(C)C(C)C)c3ccc4c(c3)OCO4)ccc2c1`, for which the AC50 was 25.2 µM (active).

In the case of `CC(C)(O)c1ccc(CNC(=O)c2cccnc2Oc2ccc3nonc3c2)cc1`, the concentration at half-maximal activity (AC50) was 6.62 µM (active). Regarding `CCO[Si](CCCNC(N)=O)(OCC)OCC`, the compound was called inactive. The same measure, in the same setting: to `Cc1cccc2ccccc12` belongs “inactive”; to `Clc1ccccc1C(c1ccccc1)(c1ccccc1)n1ccnc1`, “inactive”; to `NC(=O)c1nc(-c2cccc(-c3cc(F)ccc3OCC(F)(F)C(F)(F)F)c2)n[nH]1`, “inactive”. As to `O=c1c(-c2ccc(O)cc2)coc2cc(O)cc(O)c12`, the compound was called inactive. For the compound `CC1(C)NC(=O)N(c2ccc([N+](=O)[O-])c(C(F)(F)F)c2)C1=O`, the result was inactive. `CN(C)C(=O)C1(N2CCCCC2)CCN(CC[C@@]2(c3ccc(Cl)c(Cl)c3)CN(C(=O)c3ccccc3)CCO2)CC1`: the AC50 is 24.7 µM (active). On to `CCCCCCCC[Si](OCC)(OCC)OCC`, for which the compound was called inactive. The same measure, in the same setting: to `O=C(OCCCCCCOC(=O)c1ccccc1)c1ccccc1` belongs “inactive”; to `CCCC(=O)OCCC(C)C`, “inactive”; to `Cc1ccc(C(C)C)cc1`, “inactive”. `Clc1cc(Cl)c2c(c1)N=C1CCCCCN1C2`: the AC50 is 7.11 µM (active). With `COc1cccc([C@H](O)C2CCN(CCc3ccc(F)cc3)CC2)c1OC`, the compound was classed as inactive. For `Cc1ccc2oc(CN(Cc3ccccc3)C(=O)Nc3c(F)cc(F)cc3F)c(-c3ccc(Cl)cc3)c2c1`, the AC50 was 11.1 µM (active). For the compound `CCCCCCCCCCCO`, the outcome was inactive. As to `CC[C@@H]1C[C@H](N(Cc2cc(C(F)(F)F)cc(C(F)(F)F)c2)C(C)=O)c2cc(C(F)(F)F)ccc2N1C(=O)OC(C)C`, the AC50 was 0.435 µM (active). Take `Cc1cc(F)ccc1-c1cc(N2CC[C@@H](O)[C@H]2CO)ncc1N(C)C(=O)C(C)(C)c1cc(C(F)(F)F)cc(C(F)(F)F)c1`: the compound was called inactive.

Take `CCCCCCCCOC(=O)c1cc(O)c(O)c(O)c1`: the compound was called inactive. Consider `CCCCCCCCOc1ccc(C(=O)c2ccccc2)c(O)c1`, for which the compound was classed as inactive. Still for that read-out and setting: to `CC(O)CC(C)(C)O` (stereo not given) belongs “inactive”. Regarding `O=C(O)Cc1cc(I)c(Oc2ccc(O)c(I)c2)c(I)c1`, the AC50 is 0.0294 µM (active). `Cc1cn([C@H]2C[C@H](N=[N+]=[N-])[C@@H](CO)O2)c(=O)[nH]c1=O`: the result was inactive. Regarding `O=C(O)c1ccccc1-n1cc(C(=O)O)c(=O)c2cc(Nc3c(F)cc(F)cc3Cl)c(Cl)cc21`, the AC50 is 3 µM (active). `CCCCCCCCCCCCO`: the compound was classed as inactive. Regarding `O=C1O[C@H]([C@@H](O)CO)C(O)=C1O`, the result was inactive. Consider `c1ccc(C[n+]2cccc3ccccc32)cc1`, for which the AC50 is 31.7 µM (active). As to `CCN(Cc1cccc(S(=O)(=O)O)c1)c1ccc(C(=C2C=CC(=[N+](CC)Cc3cccc(S(=O)(=O)O)c3)C=C2)c2ccccc2S(=O)(=O)[O-])cc1`, the outcome was inactive. On the same count and under the same terms, to `O=C1CCC(C2CCCCC2)CC1` belongs “inactive”. Still for that read-out and setting: to `CC1=CC(=O)/C(=C(/C)O)C(=O)O1` belongs “inactive”. On to `Cc1oc2c(NC(=O)c3c(Cl)cccc3Cl)cccc2c1C(C)(C)O`, for which the AC50 is 31.6 µM (active).

Take `CN(C[C@@H](CC[N+]12CCC(C3CCCCC3)(CC1)CC2)c1ccc(Cl)c(Cl)c1)C(=O)c1cc(C(F)(F)F)cc(C(F)(F)F)c1`: the AC50 was 28.6 µM (active). Take `O=CCCCC=O`: the call was inactive. Still for that read-out and setting: the same measure for `O=c1ccc2ccccc2o1`: “inactive”; for `CC[C@H](NC(=O)c1cc(F)ccc1NS(=O)(=O)c1cccc2cccnc12)c1ccccc1`: “inactive”.

With `Cc1c2ccccc2c(C)c2c1ccc1ccccc12`, the AC50 was 30.3 µM (active).

The values are drawn from PubChem BioAssay (EPA / NIEHS).
